Assay outcomes (PubChem BioAssay)
Pf Dd2 inh – qHTS Primary assay for Inhibitors of Plasmodium falciparum Dd2 growth in vitro. P. falciparum Dd2 growth, SYBR Green, 72 h. Potency, µM (titrated, usually from 28.9 µM), actives largely listed as inhibitors. 120,000 tested, 4.3% active. AID 1347417, 2020; active means well fitted inhibition curve with a large enough effect; further: nearly all actives have a fitted effect of over 65% in size
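Infected erythrocytes (Dd2, 0.3% parasitemia, 2.5% hematocrit final) are added to compound in RPMI-1640/Albumax II medium, grown 72 h at 37C in low oxygen, then lysed with saponin/Triton-X containing SYBR Green and read by fluorescence.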
Each line names hits and unclear results; the compound was inactive in the other large screens. The full list was thinned out, with hits kept by preference.

CCOc1ccccc1CNC(=O)c1cccc2c1CCN2C(=O)CC	Pf Dd2 inh 10µM
COc1ccc(N2CCN(C(=O)c3c(C)nn(-c4ccc(F)cc4)c3-n3cccc3)CC2)cc1	none
COc1ccccc1-c1cnc(Nc2cncnc2)c2c1CCO2	none
COCCN1C(=O)CS(=O)(=O)C12CCN(C(=O)C1(c3ccc(OC)cc3)CC1)CC2	none
COc1ccccc1CC(=O)NCC(=O)N1CCN(c2ccccn2)CC1	none
Cc1noc([C@@H]2CC(F)(F)CN2S(=O)(=O)c2ccccc2)n1	none
CCOC(=O)c1ccc(N2C(=O)c3n[nH]c(-c4cccs4)c3C2c2ccc(Cl)cc2Cl)cc1 (stereo not drawn)	none
c1ccc(OCCNc2nc(-c3cccnc3)nc3c2CCNCC3)cc1	Pf Dd2 inh 2.24µM
CC(NC(=O)Cc1cccn1-c1ccc(Cl)cc1)c1ccccn1 (stereo not drawn)	none
COCC(=O)N1CCC2(CC1)CN(Cc1cnc(C(C)C)nc1)CCN2C	none
O=C(Nc1cccc2ccccc12)O[C@@H]1CO[C@H]2[C@@H]1OC[C@@H]2NC(=O)C1CCC1	none
COCCNC(=O)c1c(C)oc2c1CN(Cc1cccc(F)c1)CC2	Pf Dd2 inh 5µM
COc1ccc(NC(=O)CC2Nc3ccccc3NC2=O)cc1 (stereo not drawn)	none
CCN1CCCC2(Cc3ccccc3CN(C(=O)C(C)C)C2)C1 (stereo not drawn)	Pf Dd2 inh 11µM
Cc1nc2c(c(-c3ccc(O)cc3)n1)CN(Cc1cccc3ccccc13)CCC2	Pf Dd2 inh 13µM
Cc1cnc(C2CCN(S(C)(=O)=O)C2)n1C(C)C (stereo not drawn)	none
CCC(=O)Nc1ccccc1-c1nc2ccccc2n(CC(=O)Nc2ccccc2OC)c1=O	none
Cc1noc(C)c1[S+](=O)([O-])N1CC2ON=C(C(=O)O)C2C1 (stereo not drawn)	none
COc1cc(C)c2c(c1C)C[C@H](C(C)C(=O)N1CCN(CCO)CC1)CC2 (stereo partly drawn)	none
COc1ccc(-c2ccnc(-c3nnc(C)n3CCN(C)C)c2)cc1OC	none
Cc1ccc(Cl)cc1Nc1nn2c(=O)c3ccc(C(=O)NC(C)c4ccccc4)cc3nc2s1 (stereo not drawn)	Pf Dd2 inh 7.9µM
COc1ccc(C(=O)N[C@@H]2CCC[C@@H]2C(=O)N2CCCC2)cc1	none
CC1Oc2ccc(NC(=O)Cc3ccc(F)cc3)cc2CN(CC2CC2)C1=O (stereo not drawn)	none
Cc1nn(Cc2ccccc2)c(C)c1[C@@H]1C=C[C@@H](NC(=O)CCC(=O)O)C1	none
COc1ccc(NC(=O)NC2CCN(C(=O)N3CC4CC(C3)[C@H]3CCCC(=O)N3C4)CC2)cc1 (stereo partly drawn)	none
Cc1cc(C(F)(F)F)nn1CC(=O)NCC(=O)N1CCCCCCNC(=O)CC1c1ccccc1 (stereo not drawn)	none
CC(C)(C)c1cc(C[C@@H]2CC[C@H](O)[C@@H](CNC(=O)C3CC3)O2)no1	none
CN(Cc1csc(-c2ccccc2)n1)C(=O)c1ccc(-n2cnnn2)cc1	none
CCOc1ccc(NC(=O)c2cc(S(=O)(=O)NC3CCCC3)ccc2F)cc1	none
O=C(NC[C@H]1O[C@H](Cc2cc(CN3CCOCC3)on2)CC[C@@H]1O)N1CCOCC1	none
O=C(Nc1cccc(Cl)c1)N1CCOC(CN(CC2CC2)C(=O)c2cccc(F)c2)C1 (stereo not drawn)	Pf Dd2 inh 4.5µM
O=C(N1CCC(F)CC1)C1(c2ccc(Cl)cc2)CCOCC1	none
O=C(CCS(=O)(=O)c1cc(Br)cc2c1N(C(=O)C1CC1)CC2)NCc1ccc(Cl)cc1	Pf Dd2 inh 6.31µM
Cc1ccc(NC(=O)N2CCN(c3nnnn3-c3ccccc3)CC2)cc1F	none
COc1cccc(Nc2cc3[nH]ccc3c(C(=O)NCc3c(C)cc(C)[nH]c3=O)n2)c1	Pf Dd2 inh 11µM
O=C(NC1CC1)C1CCc2nnc(-c3ccc(Cl)cc3Cl)n21 (stereo not drawn)	none
NC(=O)[C@@H](Cc1ccccc1)NC(=O)C1=C[C@@H](NC(=O)c2cnccn2)[C@@H](O)[C@H](O)C1	none
O=C(Nc1cccc(Cl)c1)N1CCC(n2cnnc2C2CC2)C1 (stereo not drawn)	none
CCN(CC)C(=O)c1sc2c(c1C)c(=O)n(CCc1ccccc1)c(=O)n2Cc1ccc(F)cc1Cl	Pf Dd2 inh 10µM
CC(C)(C)c1ccc(CN(Cc2ccco2)c2cnc(S(C)(=O)=O)nc2C(=O)Nc2ccc(F)cc2)cc1	Pf Dd2 inh 7.9µM
O=C(CC[C@@H]1CNC(=O)[C@@H]2C[C@H](NCc3ccc(CO)o3)CN12)NCc1ccccc1	none
CCc1nncn1C1CCN(S(=O)(=O)c2ccccc2C)CC1	none
Cc1ccc(Cl)cc1NC(=O)c1nnn(Cc2ccccc2)c1N	Pf Dd2 inh 1.1µM
COc1ccc2[nH]c3c(c2c1)CCNC31CCN(C(=O)C(C)C)CC1	none
CC[C@H]1CN(C(C)=O)CC[C@H]1CC(=O)NCCOC	none
O=C(NC1CCCC1)N1CCCC(c2nn[nH]n2)C1 (stereo not drawn)	none
CC(C)CN[C@@H]1C[C@H](COc2ccc(S(C)(=O)=O)cc2)[C@@H](O)[C@H]1O	none
CCOc1ccccc1N1CC(c2nc3ccccc3n2Cc2c(C)cc(C)cc2C)CC1=O (stereo not drawn)	none
CCN1c2cc(C(=O)NCc3ccc(Cl)cc3)ccc2C(=O)N2CCCCC21 (stereo not drawn)	Pf Dd2 inh 8.9µM
COc1cc(-c2cc(C)c3c(OC)ccc(OC)c3n2)cc2c1OCCNC2	Pf Dd2 inh 11µM
CCN1CC(c2ccccc2)CC2(CCN(C(=O)COC)CC2)C1 (stereo not drawn)	none
COc1ccc(Cn2c(C3CCN(C(=O)c4ccccc4Cl)CC3)n[nH]c2=O)cc1	none
Cc1cnc(C(=O)NC2C[C@H]3CC[C@@H](C2)N3C(=O)C2CCCCC2)cn1 (stereo partly drawn)	none
Cc1ccc(C)c2c(=O)cc(CNC(CCn3cncn3)c3ccccc3)[nH]c12 (stereo not drawn)	none
COc1ccc(Cl)cc1NC(=O)c1cc(S(=O)(=O)N2CCC(C)CC2)cn1C	none
CCCOc1cc(C)c2c(c1C)C[C@H](C(C)C(=O)NCc1ccc(OC)cc1)CC2 (stereo partly drawn)	Pf Dd2 inh 10µM
CCCn1cc2c3c(cccc31)CN(C(=O)c1ccc(OC)cc1)CC2	none
CCC(=O)C1=C(c2ccc(F)cc2)N(C(=O)CC)n2cnnc2S1	Pf Dd2 inh 4.47µM
O=C(c1cccc(F)c1)N1CCC2(CC1)CC(OCC1CC1)CCO2 (stereo not drawn)	none
CN1Cc2ncnc(NCCCO)c2CN(c2ccccc2)C1=O	none
Cn1c(CN2CCOCC2)nnc1C1CCCN(S(=O)(=O)C2CC2)C1 (stereo not drawn)	none
CCOC(=O)c1nc(Nc2cccc(C)c2)c2ccccc2n1	none
Cn1nc(-c2ccccc2F)c2cc(C(=O)Nc3cc(F)ccc3F)sc21	none
COc1ccc(N2CCN(CC(O)COc3c(OC)cccc3OC)CC2)cc1 (stereo not drawn)	none
CN(Cc1ccc(F)cc1)C1CCc2ccccc21 (stereo not drawn)	none
CC(C)CN1C(=O)CO[C@H](c2ccc(NC(=O)c3ccccc3)cc2)[C@H]1CO	none
CN(C)C(=O)c1cc2c(s1)CCC(C(=O)N1CCN(c3ccccn3)CC1)C2 (stereo not drawn)	none
N#Cc1ccc(C(=O)N2CCCN(C(=O)C3CC3)C(c3ccccc3)CC(=O)NCC2)cc1 (stereo not drawn)	none
